Source: PubChem
Tau fluor cs: Counterscreen qHTS for Inhibitors of Tau Fibril Formation, Fluorescence Polarization; tau K18 P301L Alexa594 fluorescence, heparin fibrillization; Potency, µM (highest dose often 57.7 µM); AID 1463, 2008; hit rate 0.93% among 280,000; note: nearly all actives have a fitted effect of over 55% in size
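Human K18 P301L tau (15 uM unlabeled plus 0.24 uM Alexa 594-labeled, final) in 100 mM sodium acetate pH 7 was mixed with compound and 20 uM heparin and incubated 6 hr at 37 C.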
JMJD2E inh: qHTS Assay for Inhibitors of Human Jumonji Domain Containing 2E (JMJD2E); AID 2147, 2009; hit rate 1.6% among 230,000; Potency, µM (titrated, usually from 57.1 µM), usual class: inhibitors; JMJD2E catalytic domain, FDH-coupled NADH fluorescence (FDH is formaldehyde dehydrogenase); Lysine-specific demethylase 4E (Homo sapiens), B2RXH2; active = well fitted inhibition curve with a large enough effect, not every such curve was filed as active; inconclusive = small, poorly fitted or top-dose-only effect, or another doubt; inactive = no such curve, though single readings can be large or run the other way; note: nearly all actives have a fitted effect of over 50% in size
Target sequence (B2RXH2 1-337 limits assumed): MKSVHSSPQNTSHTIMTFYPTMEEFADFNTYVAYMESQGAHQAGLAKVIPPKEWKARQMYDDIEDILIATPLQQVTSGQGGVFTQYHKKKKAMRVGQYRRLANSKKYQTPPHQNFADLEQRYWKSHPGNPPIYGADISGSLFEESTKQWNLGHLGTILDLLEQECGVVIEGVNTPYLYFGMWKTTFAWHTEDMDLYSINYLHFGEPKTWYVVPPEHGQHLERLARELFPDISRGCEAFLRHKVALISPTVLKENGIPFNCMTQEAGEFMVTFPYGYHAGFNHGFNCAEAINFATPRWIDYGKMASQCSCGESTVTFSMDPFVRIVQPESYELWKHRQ
HPGD inh: qHTS Assay for Inhibitors of HPGD (15-Hydroxyprostaglandin Dehydrogenase); Potency, µM, usual class: inhibitors; hit rate 4.3% among 150,000; purified HPGD, NADH fluorescence kinetic, PGE2 substrate; AID 894, 2007; 15-hydroxyprostaglandin dehydrogenase [NAD(+)] (Homo sapiens), P15428; active = well fitted inhibition curve with a large enough effect, not every such curve was filed as active; inconclusive = small, poorly fitted or top-dose-only effect, or another doubt; inactive = no such curve, though single readings can be large or run the other way
Target sequence (P15428 whole entry, looked up): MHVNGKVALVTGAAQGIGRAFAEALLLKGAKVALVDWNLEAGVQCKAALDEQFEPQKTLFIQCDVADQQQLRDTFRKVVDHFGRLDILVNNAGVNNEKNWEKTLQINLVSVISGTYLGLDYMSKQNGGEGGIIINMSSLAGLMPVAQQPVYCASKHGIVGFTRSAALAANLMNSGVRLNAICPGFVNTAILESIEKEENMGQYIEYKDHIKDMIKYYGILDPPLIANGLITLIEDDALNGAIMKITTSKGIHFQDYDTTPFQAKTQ
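NADH formation kinetics: reaction with 30 uM PGE2 and 1 mM NAD+ (final), 20 nM enzyme, Tris-HCl pH 8 with Tween 20, after 15 min compound preincubation at room temperature. Fluorescence change, last versus first of five reads.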
Tau ThT inhib: qHTS for Inhibitors of Tau Fibril Formation, Thioflavin T Binding. recombinant tau K18 P301L (four-repeat tau fragment), heparin-induced fibrillization, ThT fluorescence. Potency, µM (series often up to 57.4 µM), hits mostly inhibitors. hit rate 2.1% among 270,000. AID 1460, 2008; note: nearly all actives have a fitted effect of over 55% in size
Target sequence (P10636 561-689 P618L limits assumed): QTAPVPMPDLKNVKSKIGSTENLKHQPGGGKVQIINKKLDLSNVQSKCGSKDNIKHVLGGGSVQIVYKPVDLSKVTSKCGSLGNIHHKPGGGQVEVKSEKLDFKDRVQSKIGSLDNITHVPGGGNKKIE
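Recombinant human tau K18 fragment […] carrying P301L, 15 uM unlabeled plus 0.24 uM Alexa 594-labeled, was fibrillized with 20 uM heparin in 100 mM sodium acetate pH 7 for 6 hr at 37 C; 30 uM ThT fluorescence read after 1 hr.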
ALDH1A1 inh: qHTS Assay for Inhibitors of Aldehyde Dehydrogenase 1 (ALDH1A1). Potency, µM (series often up to 75.3 µM), most hits filed as inhibitors. Aldehyde dehydrogenase 1A1 (Homo sapiens), P00352. hit rate 7.3% among 220,000. Purified ALDH1A1, NADH fluorescence, propionaldehyde substrate. AID 1030, 2008; active = well fitted inhibition curve with a large enough effect, not every such curve was filed as active; inconclusive = small, poorly fitted or top-dose-only effect, or another doubt; inactive = no such curve, though single readings can be large or run the other way
Tau fibril FP: qHTS for Inhibitors of Tau Fibril Formation, Fluorescence Polarization. Microtubule-associated protein tau (Homo sapiens), P10636. Potency, µM (top dose mostly 57.7 µM), hits mostly inhibitors. hit rate 0.39% among 280,000. K18 P301L tau heparin fibrillization, Alexa594 FP, 6 h. AID 1468, 2008; note: nearly all actives have a fitted effect of over 55% in size
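Steps: dispense K18 P301L tau (15 uM plus 0.24 uM Alexa 594 tracer, final) in pH 7 sodium acetate; add compound; add heparin (20 uM final); incubate 6 hr, 37 C; add ThT (30 uM final); after 1 hr ambient, read FP.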
Each line names hits and unclear results; the compound was inactive in the other large screens; ! = not active in a repeat; [ ] = remark or other dose. Rows were chosen to be rich in hits. Some 9.9% of all compounds tested hit in one or more screens of this group. Unless noted, calls come from the whole dose curve; as a rule, active = well fitted curve in the direction sought with a large enough effect; inconclusive = small, poorly fitted or top-dose-only effect, or another doubt; inactive = no such curve, though single readings can be large; an effect the other way counts as inactive or inconclusive.

CCc1c(C)nc(SCC(=O)Nc2ccc3c(c2)OCCO3)[nH]c1=O	ALDH1A1 inh 11µM (no result: HPGD inh)
N#CCCn1cc(C(=O)N2CCOCC2)c(-c2ccc3c(c2)OCCO3)n1	none (no result: HPGD inh)
CCCCn1c(SCC(=O)Nc2ccc(OCC)cc2)nc2ccsc2c1=O	none (no result: JMJD2E inh, HPGD inh, ALDH1A1 inh)
Cc1ccc2nc(SCC(=O)c3ccc4c(c3)OCO4)[nH]c2c1	Tau ThT inhib inconclusive, ALDH1A1 inh inconclusive
CCc1cccc(C)c1NC(=O)C(C)Sc1nc2c(c(=O)[nH]1)CCCC2 (stereo unspecified)	none (no result: JMJD2E inh, HPGD inh, ALDH1A1 inh)
Cc1cc(/C=C2/NC(=O)N(Cc3ccccc3F)C2=O)c(C)n1-c1ccccn1	JMJD2E inh inconclusive, HPGD inh inconclusive, ALDH1A1 inh 8.91µM
CC(C)Cn1c(SCC(=O)N2CCN(C(=O)c3ccco3)CC2)nc2ccccc2c1=O	ALDH1A1 inh 32µM (no result: HPGD inh)
CC(C)(C)c1ccc(-c2nc(C=O)c3ccccn23)cc1	JMJD2E inh inconclusive, Tau ThT inhib inconclusive, ALDH1A1 inh inconclusive
N/C(=N\OC(=O)c1ccc(Cl)cc1Cl)c1ccc(Cl)cc1	HPGD inh 5.01µM
CCC1CCCCN1S(=O)(=O)c1cc2c3c(c1)CC(=O)N3CCC2 (stereo unspecified)	Tau fibril FP inconclusive (no result: JMJD2E inh, HPGD inh, ALDH1A1 inh)
Cn1c(-c2ccccc2)c(C(=O)CCl)c2ccccc21	Tau ThT inhib inconclusive, ALDH1A1 inh 4µM (no result: HPGD inh)
COc1ccc(-c2nc3cc(NC(=O)c4ccc(C)cc4)ccc3o2)cc1Cl	Tau ThT inhib inconclusive, Tau fibril FP inconclusive (no result: JMJD2E inh, HPGD inh, ALDH1A1 inh)
COc1ccc(S(=O)(=O)c2c(C(=O)c3ccc(C)c(C)c3)cnc3ccc(C)cc23)cc1	Tau fibril FP inconclusive (no result: JMJD2E inh, HPGD inh, ALDH1A1 inh)
CCCN(CCC)CCCNC(=O)C1CCC(CNS(=O)(=O)c2ccc(NC(C)=O)cc2)CC1 (stereo unspecified)	none (no result: JMJD2E inh, HPGD inh, ALDH1A1 inh)
CCOc1c(OC(C)=O)ccc(/C=C2\N=C(SCC)SC2=O)c1[N+](=O)[O-]	Tau fluor cs 18µM[quencher], HPGD inh 10µM, Tau ThT inhib 14µM, ALDH1A1 inh inconclusive, Tau fibril FP inconclusive
c1ccc(CCc2nn3c(C4COc5ccccc5O4)nnc3s2)cc1 (stereo unspecified)	HPGD inh 10µM, ALDH1A1 inh 10µM
COc1ccc(C(C)=O)cc1CSc1nnc(Nc2ccccc2)s1	Tau fluor cs inconclusive, HPGD inh 25µM, ALDH1A1 inh inconclusive
COCCCNC(=O)c1ccc(Cn2c(=O)c3cccn3c3cccnc32)cc1	none (no result: JMJD2E inh, HPGD inh, ALDH1A1 inh)
O=c1[nH]c(CN2CCN(c3ccccc3O)CC2)nc2scc(-c3ccccc3Cl)c12	Tau fluor cs inconclusive, Tau ThT inhib inconclusive (no result: HPGD inh, ALDH1A1 inh)
O=C(CN1C(=O)NC2(CCCC2)C1=O)Nc1ccccc1F	none
Cc1ccc(NC(=O)CSc2nnc(CCNC(=O)OC(C)(C)C)o2)c(C)c1	none
CC(=O)c1ccc(NC(=O)c2cc3nc4c(c(C(F)(F)F)n3n2)CCCC4)cc1	Tau ThT inhib inconclusive, ALDH1A1 inh inconclusive
COc1cc(/C=C2\COC/C(=C\c3ccc(O)c(OC)c3)C2=O)ccc1O	Tau fluor cs inconclusive, Tau ThT inhib 10µM, ALDH1A1 inh inconclusive, Tau fibril FP inconclusive (no result: HPGD inh)
Fc1c(F)c(F)c(N=Cc2ccc3ncccc3c2)c(F)c1F	ALDH1A1 inh 8.91µM
CCc1cc(C(=O)N2CCCC(CCC(=O)NCc3cccc(OC)c3)C2)no1 (stereo unspecified)	ALDH1A1 inh inconclusive (no result: HPGD inh)
COc1ccc(N2C(=O)CC(N3CCN(c4ccc(S(=O)(=O)N5CCCC5)cc4)CC3)C2=O)cc1 (stereo unspecified)	ALDH1A1 inh 22µM
c1ccc2c(c1)Nc1cc3ccccc3cc1S2	Tau fluor cs inconclusive, Tau ThT inhib 2.24µM, Tau fibril FP inconclusive (no result: HPGD inh)
O=C(O)c1ccc(COc2ccccc2C=C2C(=O)c3ccccc3C2=O)cc1	JMJD2E inh inconclusive, HPGD inh 10µM, Tau ThT inhib inconclusive, ALDH1A1 inh inconclusive
O=C(O)/C=C/C(=O)NNC(=O)c1ccccc1Br	HPGD inh inconclusive, ALDH1A1 inh 11µM
O=C1CCCN1CCC1CCN(C2CC(=O)N(Cc3ccc(N4CCCC4=O)cc3)C2=O)CC1 (stereo unspecified)	ALDH1A1 inh inconclusive
O=C1CC(N2CCN(c3ccc(O)cc3)CC2)C(=O)N1c1ccc2c(c1)OCO2 (stereo unspecified)	JMJD2E inh inconclusive, Tau ThT inhib inconclusive, ALDH1A1 inh inconclusive (no result: HPGD inh)
CNc1ncnc2ccc(-c3ccccc3OC)cc12	JMJD2E inh inconclusive, HPGD inh inconclusive, ALDH1A1 inh inconclusive
N#C/C(=C\c1c(N2CCOCC2)nc2ccccn2c1=O)S(=O)(=O)c1ccccc1	HPGD inh 2µM, ALDH1A1 inh 13µM, Tau fibril FP inconclusive
O=S(=O)(c1ccc(Cl)c(Cl)c1)c1snnc1-c1ccccc1	Tau ThT inhib inconclusive
O=c1[nH]c(NCc2ccccc2)nc2c1CCCC2	HPGD inh 12.6µM
CCCCC1=CC2=CC(=O)C(C)(OC(=O)CC)C(=O)C2=CN1Cc1ccco1 (stereo unspecified)	JMJD2E inh 22.4µM!, Tau ThT inhib inconclusive
CCN(CC)S(=O)(=O)c1cccc(S(=O)(=O)N2CCCCC2)c1	ALDH1A1 inh 3.5µM
CCOC(=O)/C(=C/C=C1\Sc2cc(C)c(C)cc2N1CC)C(C)=O	Tau ThT inhib 10µM, ALDH1A1 inh inconclusive (no result: HPGD inh)
O=C(COC(=O)Cn1cnc2ccccc21)Nc1ccc2c(c1)OCCO2	ALDH1A1 inh 28.2µM
CC1CCCN(C(=O)CSc2nc3ccccc3o2)C1 (stereo unspecified)	HPGD inh 13µM
Oc1[nH]c2ccccc2c1N=Nc1ccc(F)cc1	Tau ThT inhib 2µM
COc1ccc(C(C)=O)cc1CSc1nnc(-c2ccc(Cl)cc2)n1-c1ccccc1	ALDH1A1 inh 10µM
CCc1ccc(-c2nc3cc(NC(=O)c4ccc(F)cc4)ccc3o2)cc1	Tau ThT inhib inconclusive (no result: JMJD2E inh, HPGD inh, ALDH1A1 inh)
Cc1cc(C)nc(SCc2ccc(C(=O)NN=C3CCCC3)cc2)n1	Tau ThT inhib inconclusive, ALDH1A1 inh 2.8µM (no result: HPGD inh)
Cc1ccc(S(=O)(=O)NCCCCCC(=O)N(C)C)cc1	ALDH1A1 inh inconclusive
CC1CCN(C(=O)COc2ccc(Nc3ccccc3)cc2)CC1	ALDH1A1 inh inconclusive (no result: HPGD inh)
COC(=O)c1ccc(-c2ccc(/C=N/N3C(=O)C4C5C=CC(C6CC56)C4C3=O)o2)cc1 (stereo unspecified)	JMJD2E inh inconclusive, HPGD inh 14µM, Tau ThT inhib inconclusive
CCCN1C(=O)SC(CC(=O)Nc2cccc3ccccc23)C1=O (stereo unspecified)	JMJD2E inh inconclusive, ALDH1A1 inh 22µM
CCN(CC)S(=O)(=O)c1ccc(NS(=O)(=O)c2cccc(C)c2)cc1	none
Cc1cccc(NC(=O)C2SC(=Nc3c(C)cccc3C)C(C(=O)N3CCOCC3)=C2N)c1 (stereo unspecified)	Tau fluor cs inconclusive, Tau ThT inhib 7.1µM, Tau fibril FP inconclusive
Cc1ccc(OCCSc2nc3ccc(NC(=O)c4ccc5c(c4)OCO5)cc3s2)cc1	none (no result: JMJD2E inh, HPGD inh, ALDH1A1 inh)
CCn1ncc([C@@H]2C[C@H]3CN(Cc4cccc(Cl)c4)C(=O)[C@]34CCCN24)c1C	none (no result: HPGD inh)
